Data taken from article PMC7862700, “An all-to-all approach to the identification of sequence-specific readers for epigenetic DNA modifications on cytosine”.

Tests used:
Experiment in all cases: DAPPL (digital affinity profiling via proximity ligation, sequencing); 10 mM Tris-HCl pH 7.5, 50 mM NaCl, 1 mM DTT, 4% glycerol, room temperature, 30 min; GST-TFs on glutathione beads, 16-mer random dsDNA library, 0.1% formaldehyde crosslink after washing; high values mean tight binding
Details in all cases: protein: recombinant; tags: N-terminal GST; dsDNA, one strand shown
FEV = target: T1, FEV (Homo sapiens, UniProt Q99581 1-238)
T1 sequence: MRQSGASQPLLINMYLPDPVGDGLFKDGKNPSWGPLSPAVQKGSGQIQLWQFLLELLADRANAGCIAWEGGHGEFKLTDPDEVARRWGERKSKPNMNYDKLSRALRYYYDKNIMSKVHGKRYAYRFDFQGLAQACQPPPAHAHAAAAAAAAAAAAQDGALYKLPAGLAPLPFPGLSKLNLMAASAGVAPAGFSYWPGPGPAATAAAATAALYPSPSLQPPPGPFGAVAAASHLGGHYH
Method in brief: (§1)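 GST fusions of human transcription factors were expressed in yeast and captured with glutathione beads. Once given DNA barcodes and pooled alongside a tag-only sample, they were incubated for 30 min at room temperature with 200 nmole of a random double-stranded 16-mer DNA library in Tris/NaCl/DTT/glycerol buffer, then washed, crosslinked (0.1% formaldehyde), proximity-ligated, PCR-amplified and sequenced on an Illumina NextSeq500. The binding signal of each hexamer is its read frequency for a factor divided by its frequency for the tag-only sample.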

ETV5 = ETV5 (Homo sapiens, UniProt P41161 1-510)
Method in brief: as §1

SPIC = target: T2, SPIC (Homo sapiens, UniProt Q8N5J4 1-248)
T2 sequence: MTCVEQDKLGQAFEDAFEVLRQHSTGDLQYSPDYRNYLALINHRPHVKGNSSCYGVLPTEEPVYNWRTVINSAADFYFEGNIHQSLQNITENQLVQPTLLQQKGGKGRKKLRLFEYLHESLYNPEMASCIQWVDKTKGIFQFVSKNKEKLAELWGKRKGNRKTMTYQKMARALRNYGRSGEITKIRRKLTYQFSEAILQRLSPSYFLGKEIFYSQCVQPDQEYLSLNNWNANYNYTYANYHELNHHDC
Method in brief: as §1

ELF4 = ELF4 (Homo sapiens, UniProt Q99607 1-663)
Method in brief: as §1

ELK4 = target: T3, ELK4 (Homo sapiens, UniProt P28324-2 1-405)
T3 sequence: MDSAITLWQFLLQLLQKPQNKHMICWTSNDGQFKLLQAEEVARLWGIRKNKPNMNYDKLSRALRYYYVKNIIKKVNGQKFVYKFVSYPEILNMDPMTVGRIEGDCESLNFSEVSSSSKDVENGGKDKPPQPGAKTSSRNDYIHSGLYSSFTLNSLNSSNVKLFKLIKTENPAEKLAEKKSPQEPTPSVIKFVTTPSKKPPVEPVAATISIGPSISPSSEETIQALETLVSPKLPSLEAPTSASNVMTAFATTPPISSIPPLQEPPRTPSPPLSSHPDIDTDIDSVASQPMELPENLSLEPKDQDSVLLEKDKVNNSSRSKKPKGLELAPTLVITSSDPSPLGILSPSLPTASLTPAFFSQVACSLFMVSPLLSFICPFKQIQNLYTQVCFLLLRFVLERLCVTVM
Method in brief: as §1

ETV2 = target: T4, ETV2 (Homo sapiens, UniProt O00321 1-342)
T4 sequence: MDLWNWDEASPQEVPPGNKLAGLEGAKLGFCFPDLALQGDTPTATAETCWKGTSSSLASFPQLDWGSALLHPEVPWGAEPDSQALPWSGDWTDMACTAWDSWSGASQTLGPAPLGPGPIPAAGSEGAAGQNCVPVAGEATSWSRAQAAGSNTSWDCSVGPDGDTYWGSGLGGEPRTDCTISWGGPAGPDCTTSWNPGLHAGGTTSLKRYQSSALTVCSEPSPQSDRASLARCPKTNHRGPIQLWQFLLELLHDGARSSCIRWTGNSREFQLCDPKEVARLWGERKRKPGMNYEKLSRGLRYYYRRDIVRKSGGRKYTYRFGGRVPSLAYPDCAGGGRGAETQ
Method in brief: as §1

ELF3 = target: T5, ELF3 (Homo sapiens, UniProt P78545 1-371)
T5 sequence: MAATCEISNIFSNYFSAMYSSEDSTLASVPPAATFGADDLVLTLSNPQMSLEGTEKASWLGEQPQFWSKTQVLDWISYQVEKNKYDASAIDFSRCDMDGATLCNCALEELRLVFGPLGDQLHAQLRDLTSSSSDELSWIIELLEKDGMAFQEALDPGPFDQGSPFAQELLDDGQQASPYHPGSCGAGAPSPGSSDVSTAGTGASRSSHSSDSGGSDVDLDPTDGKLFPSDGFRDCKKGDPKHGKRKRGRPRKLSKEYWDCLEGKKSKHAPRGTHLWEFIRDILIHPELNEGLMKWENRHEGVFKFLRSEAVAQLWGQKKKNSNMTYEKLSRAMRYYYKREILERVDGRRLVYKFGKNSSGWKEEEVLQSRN
Method in brief: as §1

ETV1 = ETV1 (Homo sapiens, UniProt P50549 1-477)
Method in brief: as §1

ERF = target: T6, ERF (Homo sapiens, UniProt P50548 1-548)
T6 sequence: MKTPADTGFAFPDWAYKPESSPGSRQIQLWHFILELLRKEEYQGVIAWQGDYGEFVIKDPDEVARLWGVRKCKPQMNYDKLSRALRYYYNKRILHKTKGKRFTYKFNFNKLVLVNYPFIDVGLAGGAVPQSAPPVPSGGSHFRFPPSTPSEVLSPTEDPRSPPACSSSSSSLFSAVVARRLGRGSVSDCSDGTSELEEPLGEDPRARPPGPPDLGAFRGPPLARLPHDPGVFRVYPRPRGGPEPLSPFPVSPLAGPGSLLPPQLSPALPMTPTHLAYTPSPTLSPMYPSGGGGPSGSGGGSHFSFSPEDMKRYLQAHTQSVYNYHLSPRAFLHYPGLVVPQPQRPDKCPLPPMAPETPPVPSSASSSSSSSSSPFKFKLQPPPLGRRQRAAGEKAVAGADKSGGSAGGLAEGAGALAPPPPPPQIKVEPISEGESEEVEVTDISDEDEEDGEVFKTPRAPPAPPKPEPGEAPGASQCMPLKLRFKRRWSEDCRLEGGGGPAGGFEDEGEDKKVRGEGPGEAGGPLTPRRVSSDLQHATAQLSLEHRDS
Method in brief: as §1

ETV3L = target: T7, ETV3L (Homo sapiens, UniProt Q6ZN32 1-361)
T7 sequence: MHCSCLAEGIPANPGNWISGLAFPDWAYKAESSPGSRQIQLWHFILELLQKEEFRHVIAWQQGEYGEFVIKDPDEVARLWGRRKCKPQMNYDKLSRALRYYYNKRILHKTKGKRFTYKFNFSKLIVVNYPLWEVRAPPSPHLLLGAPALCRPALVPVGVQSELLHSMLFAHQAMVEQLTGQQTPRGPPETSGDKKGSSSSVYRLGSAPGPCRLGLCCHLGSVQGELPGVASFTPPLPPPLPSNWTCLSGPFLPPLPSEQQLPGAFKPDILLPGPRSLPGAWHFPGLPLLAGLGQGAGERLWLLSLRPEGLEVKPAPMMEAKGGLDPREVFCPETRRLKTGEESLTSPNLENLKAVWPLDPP
Method in brief: as §1

ETS2 = target: T8, ETS2 (Homo sapiens, UniProt P15036 1-469)
T8 sequence: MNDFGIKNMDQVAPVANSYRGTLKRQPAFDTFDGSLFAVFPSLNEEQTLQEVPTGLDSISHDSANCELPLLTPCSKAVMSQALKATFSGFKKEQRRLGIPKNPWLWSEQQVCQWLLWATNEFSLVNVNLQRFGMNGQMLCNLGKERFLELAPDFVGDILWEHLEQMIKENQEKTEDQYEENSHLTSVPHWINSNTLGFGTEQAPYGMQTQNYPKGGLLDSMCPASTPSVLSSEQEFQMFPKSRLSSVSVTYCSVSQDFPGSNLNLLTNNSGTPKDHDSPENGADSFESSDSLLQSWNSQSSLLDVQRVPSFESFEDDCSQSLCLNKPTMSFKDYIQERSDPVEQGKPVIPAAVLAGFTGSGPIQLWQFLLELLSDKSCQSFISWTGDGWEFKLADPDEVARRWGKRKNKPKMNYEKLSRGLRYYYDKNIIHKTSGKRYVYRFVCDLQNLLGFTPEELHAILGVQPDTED
Method in brief: as §1

SPDEF = target: T9, SPDEF (Homo sapiens, UniProt O95238 1-335)
T9 sequence: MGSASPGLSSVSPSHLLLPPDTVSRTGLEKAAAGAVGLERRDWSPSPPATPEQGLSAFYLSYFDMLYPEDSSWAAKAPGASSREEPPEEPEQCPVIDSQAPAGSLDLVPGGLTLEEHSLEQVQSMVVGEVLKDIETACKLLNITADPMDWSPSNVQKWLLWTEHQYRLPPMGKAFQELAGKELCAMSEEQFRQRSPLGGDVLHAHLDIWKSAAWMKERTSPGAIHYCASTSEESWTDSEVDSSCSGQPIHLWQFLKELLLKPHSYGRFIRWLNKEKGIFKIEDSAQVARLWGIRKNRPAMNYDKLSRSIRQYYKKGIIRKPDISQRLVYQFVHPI
Method in brief: as §1

ETV7 = target: T10, ETV7 (Homo sapiens, UniProt Q9Y603 1-341)
T10 sequence: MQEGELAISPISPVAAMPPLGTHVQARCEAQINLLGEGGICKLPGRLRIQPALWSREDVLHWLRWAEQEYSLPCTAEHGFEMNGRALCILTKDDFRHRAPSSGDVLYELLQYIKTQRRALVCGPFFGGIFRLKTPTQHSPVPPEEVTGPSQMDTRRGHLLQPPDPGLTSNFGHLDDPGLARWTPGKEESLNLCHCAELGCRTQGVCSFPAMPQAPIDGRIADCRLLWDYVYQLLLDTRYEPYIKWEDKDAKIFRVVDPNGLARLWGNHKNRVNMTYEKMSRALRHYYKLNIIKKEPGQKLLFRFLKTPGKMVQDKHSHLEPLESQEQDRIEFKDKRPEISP
Method in brief: as §1

ELF5 = target: T11, ELF5 (Homo sapiens, UniProt Q9UKW6-2 1-255)
T11 sequence: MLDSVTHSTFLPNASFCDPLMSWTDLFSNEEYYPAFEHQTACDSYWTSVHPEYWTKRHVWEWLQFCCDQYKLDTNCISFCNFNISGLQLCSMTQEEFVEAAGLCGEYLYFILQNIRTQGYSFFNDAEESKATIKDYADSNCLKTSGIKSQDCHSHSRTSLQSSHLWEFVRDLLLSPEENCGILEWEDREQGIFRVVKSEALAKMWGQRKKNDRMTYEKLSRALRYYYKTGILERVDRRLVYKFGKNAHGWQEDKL
Method in brief: as §1

ETV3 = target: T12, ETV3 (Homo sapiens, UniProt P41162-2 1-143)
T12 sequence: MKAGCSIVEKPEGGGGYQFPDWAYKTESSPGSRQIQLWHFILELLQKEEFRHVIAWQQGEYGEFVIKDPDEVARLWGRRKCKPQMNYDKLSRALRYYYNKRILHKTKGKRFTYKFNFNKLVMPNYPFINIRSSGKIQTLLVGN
Method in brief: as §1

ETV6 = ETV6 (Homo sapiens, UniProt P41212 1-452)
Method in brief: as §1

Chain of ELF4 (Q99607 whole entry): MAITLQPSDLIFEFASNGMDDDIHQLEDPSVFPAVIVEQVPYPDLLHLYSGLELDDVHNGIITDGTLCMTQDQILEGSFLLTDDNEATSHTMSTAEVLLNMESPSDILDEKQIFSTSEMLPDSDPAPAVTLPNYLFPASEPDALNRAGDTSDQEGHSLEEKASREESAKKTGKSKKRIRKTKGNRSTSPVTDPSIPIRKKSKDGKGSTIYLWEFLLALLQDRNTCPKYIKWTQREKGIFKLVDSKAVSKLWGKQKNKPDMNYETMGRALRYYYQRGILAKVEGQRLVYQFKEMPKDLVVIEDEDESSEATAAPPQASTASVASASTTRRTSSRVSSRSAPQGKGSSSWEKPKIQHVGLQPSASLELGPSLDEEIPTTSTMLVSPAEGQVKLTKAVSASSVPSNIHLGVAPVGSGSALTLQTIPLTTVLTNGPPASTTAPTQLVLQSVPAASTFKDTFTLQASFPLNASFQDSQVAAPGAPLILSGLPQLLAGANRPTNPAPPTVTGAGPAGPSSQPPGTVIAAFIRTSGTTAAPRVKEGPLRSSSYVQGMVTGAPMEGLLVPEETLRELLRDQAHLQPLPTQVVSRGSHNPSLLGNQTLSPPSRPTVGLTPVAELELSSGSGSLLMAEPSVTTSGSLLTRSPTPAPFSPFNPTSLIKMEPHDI
Chain of ETV5 (P41161 whole entry): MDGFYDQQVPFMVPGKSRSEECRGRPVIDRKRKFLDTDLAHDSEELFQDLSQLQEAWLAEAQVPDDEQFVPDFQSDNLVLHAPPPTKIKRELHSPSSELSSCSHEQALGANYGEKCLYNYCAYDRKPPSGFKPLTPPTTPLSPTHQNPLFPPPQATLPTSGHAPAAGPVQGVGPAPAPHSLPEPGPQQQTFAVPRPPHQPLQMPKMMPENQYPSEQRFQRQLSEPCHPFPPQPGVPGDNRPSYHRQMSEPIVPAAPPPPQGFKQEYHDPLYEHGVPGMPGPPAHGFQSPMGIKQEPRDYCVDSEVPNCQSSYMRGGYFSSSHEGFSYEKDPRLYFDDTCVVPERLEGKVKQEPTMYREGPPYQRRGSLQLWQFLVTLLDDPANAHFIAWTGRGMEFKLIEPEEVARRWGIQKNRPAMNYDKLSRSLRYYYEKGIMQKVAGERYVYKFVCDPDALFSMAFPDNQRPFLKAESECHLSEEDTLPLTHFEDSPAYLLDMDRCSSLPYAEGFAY
Chain of ETV6 (P41212 whole entry): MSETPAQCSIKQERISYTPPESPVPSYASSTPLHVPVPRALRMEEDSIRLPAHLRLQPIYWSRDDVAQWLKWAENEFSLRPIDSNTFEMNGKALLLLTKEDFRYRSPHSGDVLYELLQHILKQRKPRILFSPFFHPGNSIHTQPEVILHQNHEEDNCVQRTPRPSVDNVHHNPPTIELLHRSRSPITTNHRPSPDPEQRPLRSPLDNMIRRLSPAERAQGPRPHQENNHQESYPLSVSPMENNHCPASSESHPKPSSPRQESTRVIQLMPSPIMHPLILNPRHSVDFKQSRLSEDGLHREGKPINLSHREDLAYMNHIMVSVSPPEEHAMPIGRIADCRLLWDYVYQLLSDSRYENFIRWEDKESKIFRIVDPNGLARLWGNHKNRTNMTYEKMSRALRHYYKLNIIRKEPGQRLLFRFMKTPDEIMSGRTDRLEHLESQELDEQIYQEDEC
Chain of ETV1 (P50549 whole entry): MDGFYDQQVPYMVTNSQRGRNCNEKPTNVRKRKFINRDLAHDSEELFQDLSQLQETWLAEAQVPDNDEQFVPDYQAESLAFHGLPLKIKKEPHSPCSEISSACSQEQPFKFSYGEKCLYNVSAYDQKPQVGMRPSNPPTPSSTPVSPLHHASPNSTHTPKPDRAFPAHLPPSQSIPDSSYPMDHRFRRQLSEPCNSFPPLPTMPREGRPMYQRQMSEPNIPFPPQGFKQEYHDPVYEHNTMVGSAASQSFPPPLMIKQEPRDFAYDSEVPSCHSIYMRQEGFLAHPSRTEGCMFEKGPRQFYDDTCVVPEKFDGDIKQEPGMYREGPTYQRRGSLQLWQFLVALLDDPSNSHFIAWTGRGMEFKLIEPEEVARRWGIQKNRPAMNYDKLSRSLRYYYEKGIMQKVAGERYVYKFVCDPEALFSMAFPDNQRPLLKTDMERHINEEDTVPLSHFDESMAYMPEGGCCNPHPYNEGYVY

Sequence	binding signal (FEV)	binding signal (ETV5)	binding signal (SPIC)	binding signal (ELF4)	binding signal (ELK4)	binding signal (ETV2)	binding signal (ELF3)	binding signal (ETV1)	binding signal (ERF)	binding signal (ETV3L)	binding signal (ETS2)	binding signal (SPDEF)	binding signal (ETV7)	binding signal (ELF5)	binding signal (ETV3)	binding signal (ETV6)
GCACAT	1.23 fold enrichment (6-mer frequency, TF over GST control)	1.2 fold enrichment (6-mer frequency, TF over GST control)	1.14 fold enrichment (6-mer frequency, TF over GST control)	1.12 fold enrichment (6-mer frequency, TF over GST control)	1.06 fold enrichment (6-mer frequency, TF over GST control)	1.09 fold enrichment (6-mer frequency, TF over GST control)	1.11 fold enrichment (6-mer frequency, TF over GST control)	1.1 fold enrichment (6-mer frequency, TF over GST control)	1.2 fold enrichment (6-mer frequency, TF over GST control)	1.19 fold enrichment (6-mer frequency, TF over GST control)	1.12 fold enrichment (6-mer frequency, TF over GST control)	1.28 fold enrichment (6-mer frequency, TF over GST control)	1.07 fold enrichment (6-mer frequency, TF over GST control)	1.1 fold enrichment (6-mer frequency, TF over GST control)	1.15 fold enrichment (6-mer frequency, TF over GST control)	1.14 fold enrichment (6-mer frequency, TF over GST control)
ACCCCA	1.07 fold enrichment (6-mer frequency, TF over GST control)	1.05 fold enrichment (6-mer frequency, TF over GST control)	1.15 fold enrichment (6-mer frequency, TF over GST control)	1.12 fold enrichment (6-mer frequency, TF over GST control)	1.2 fold enrichment (6-mer frequency, TF over GST control)	1.04 fold enrichment (6-mer frequency, TF over GST control)	1.04 fold enrichment (6-mer frequency, TF over GST control)	1.06 fold enrichment (6-mer frequency, TF over GST control)	1.08 fold enrichment (6-mer frequency, TF over GST control)	1.09 fold enrichment (6-mer frequency, TF over GST control)	1.15 fold enrichment (6-mer frequency, TF over GST control)	1.02 fold enrichment (6-mer frequency, TF over GST control)	1.06 fold enrichment (6-mer frequency, TF over GST control)	1.04 fold enrichment (6-mer frequency, TF over GST control)	1.09 fold enrichment (6-mer frequency, TF over GST control)	1.02 fold enrichment (6-mer frequency, TF over GST control)
CACACA	1.18 fold enrichment (6-mer frequency, TF over GST control)	1.16 fold enrichment (6-mer frequency, TF over GST control)	1.07 fold enrichment (6-mer frequency, TF over GST control)	1.16 fold enrichment (6-mer frequency, TF over GST control)	1.1 fold enrichment (6-mer frequency, TF over GST control)	1.23 fold enrichment (6-mer frequency, TF over GST control)	1.09 fold enrichment (6-mer frequency, TF over GST control)	1.06 fold enrichment (6-mer frequency, TF over GST control)	1.16 fold enrichment (6-mer frequency, TF over GST control)	1.22 fold enrichment (6-mer frequency, TF over GST control)	1.14 fold enrichment (6-mer frequency, TF over GST control)	1.07 fold enrichment (6-mer frequency, TF over GST control)	1.1 fold enrichment (6-mer frequency, TF over GST control)	1.06 fold enrichment (6-mer frequency, TF over GST control)	1.1 fold enrichment (6-mer frequency, TF over GST control)	1.18 fold enrichment (6-mer frequency, TF over GST control)
